Screens as filed in PubChem.
Sfp PPTase inh – Sfp phosphopantetheinyl transferase inhibition | 310,000 tested, 3.5% active | Potency, µM, without a hit: largest response in the series, negative = inhibition, hits mostly inhibitors | Q9F4F7 | Biochemical Sfp PPTase activity, qHTS;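 note: the enzyme is Sfp with the accession as filed and its product quenches rhodamine fluorescence; potency is the fitted concentration of half-maximal effect; 0% = enzyme reaction without inhibitor and -100% = no enzyme wells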
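Sfp 15 nM + cpd, 15 min RT; start w/ rhodamine-CoA 5 uM, BHQ-2-YbbR 12.5 uM (final); 50 mM Hepes pH 7.6, 10 mM MgCl2, 0.01% NP-40, 0.01% BSA; read 525/598 nm at 0 and 30 min.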
PLK1 PBD inh – PLK1 (human) polo-box domain binding inhibition | P53350 | Plk1 PBD binding of FITC phosphopeptide, fluorescence polarization | Potency, µM, for the others: max response, negative = inhibition, hits mostly inhibitors | 360,000 tested, 2.8% active | AID 720504; note: potency is the fitted concentration of half-maximal effect; series mostly up to about 57 µM; nearly all actives have a fitted effect of over 65% in size
Target sequence (P53350 whole entry, looked up, the tested form may be a part): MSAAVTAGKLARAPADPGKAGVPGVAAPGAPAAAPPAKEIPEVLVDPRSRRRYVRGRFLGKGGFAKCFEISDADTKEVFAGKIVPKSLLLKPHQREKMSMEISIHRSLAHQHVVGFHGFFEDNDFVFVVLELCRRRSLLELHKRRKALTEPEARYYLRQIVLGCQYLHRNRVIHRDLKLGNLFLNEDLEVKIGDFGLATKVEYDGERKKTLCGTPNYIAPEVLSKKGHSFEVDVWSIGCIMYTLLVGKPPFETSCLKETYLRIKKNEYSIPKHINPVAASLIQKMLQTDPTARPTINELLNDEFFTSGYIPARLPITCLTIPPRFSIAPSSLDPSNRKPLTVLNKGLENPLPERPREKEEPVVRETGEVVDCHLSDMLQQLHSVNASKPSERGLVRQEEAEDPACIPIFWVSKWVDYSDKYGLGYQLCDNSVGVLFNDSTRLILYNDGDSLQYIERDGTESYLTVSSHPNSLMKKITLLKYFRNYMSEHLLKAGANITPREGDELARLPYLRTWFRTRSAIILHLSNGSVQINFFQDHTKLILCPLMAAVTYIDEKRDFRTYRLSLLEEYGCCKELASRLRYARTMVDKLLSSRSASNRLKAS
Mm-Cpn inhibitor – blocks the Methanococcus maripaludis chaperonin Mm-Cpn; Potency, µM (top dose mostly 76.9 µM), inactives show at the highest dose activity, negative = inhibition, usual class: inhibitors; 330,000 tested, 0.031% active; purified Mm-Cpn ATPase, ADP Transcreener TR-FRET; note: potency is the fitted concentration of half-maximal effect; nearly all actives have a fitted effect of over 80% in size
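ATPase read-out: TR-FRET ADP immunoassay (anti-ADP Eu cryptate vs ADP-d2), ex 320 nm, em 590/665 nm; signal drops as ADP forms. Enzyme 25 nM, ATP 10 uM, 30 min at 37°C after 10 min compound preincubation.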
CCT modulator – modulators of cytosolic chaperonin (CCT/TRiC) activity | 360,000 tested, 0.3% active | purified chaperonin ATPase assay, HTRF ADP detection, 30 min | activity change, % (concentration not given with the values), hits read low; in the data active = activity change below about -30%
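TRiC (40 or 20 nM final, by batch activity) in 30 mM Tris pH 7.4, 100 mM KCl, 5 mM MgCl2, 1 mM DTT was treated with compound at 76 uM single dose, then 10 uM ATP, 30 min at 37 °C. ADP was read by HTRF Transcreener.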
G9a block – G9a (human) methyltransferase inhibition | Q96KQ7 | 350,000 tested, 8.8% active | Potency, µM (series often up to 102 µM), for the others: at the top dose activity, negative = inhibition, actives largely listed as inhibitors | G9a H3K9 monomethylation, AlphaScreen, 2 h; note: potency is the fitted concentration of half-maximal effect; nearly all actives have a fitted effect of over 75% in size
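Compounds were preincubated with 20 nM G9a for 15 min, after which biotinylated H3K9 peptide (500 nM) and SAM (20 uM) started a 2 h room-temperature reaction. Monomethylated product was quantified by antibody-based AlphaScreen chemiluminescence.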
VDR inhibitor – blocks the human vitamin D receptor; Potency, µM, inactives show max response, negative = inhibition, actives largely listed as inhibitors; P11473; VDR-SRC2-3 peptide fluorescence polarization, 2 h; 400,000 tested, 0.93% active; note: potency is the fitted concentration of half-maximal effect
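Fluorescence polarization assay measuring small-molecule disruption of VDR binding to the coregulator peptide SRC2-3. Compounds were pin-transferred (23 nl) into the reagent mix and incubated 2 h at room temperature before reading.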
Starred values were filed as active, the others as inactive; ? = inconclusive; nt = no result given; [ ] = another dose, or the depositor's remark. Shown are actives, neighbours in structure and some others; about 10% of the full set was active somewhere. Unless noted, calls come from the whole dose curve; as a rule, active = well fitted curve in the direction sought with a large enough effect; inconclusive = small, poorly fitted or top-dose-only effect, or another doubt; inactive = no such curve, though single readings can be large; an effect the other way counts as inactive or inconclusive. Unless noted, % is set by controls: 0 for no effect and ±100 for the full control effect.

SMILES | Sfp PPTase inh | PLK1 PBD inh | Mm-Cpn inhibitor | CCT modulator | G9a block | VDR inhibitor
COc1ccc(C2C3=C(N=C4SCC(=O)N42)c2ccccc2CC3)cc1 (stereo not given) | -26.3% | -12.9% | -7.6% | -2.9 | 50.1µM* | -1.7%
COc1ccc(OC)c(NC(=O)Nc2cc(NC(=O)Nc3cc(OC)ccc3OC)c(C)nc2C)c1 | 21.5% | 2.7% | 0.2% | -0.9 | 0.7%[59 µM] | -2.6%
O=C(NCC(c1ccc2c(c1)OCO2)N1CCOCC1)c1c(F)cccc1F (stereo not given) | nt | nt | nt | nt | -7.4%[59 µM] | -0.8%
Fc1ccc(NC(=S)NCCN2CCOCC2)cc1 | 10.3% | ? | 0.4% | 1.3 | -22.0% | -7.6%
COCCCNC1=C(Cl)C(=O)c2ccccc2C1=O | 0.9% | -16.2% | -2.9% | 0.3 | 39.8µM* | 19.2%
CC(=O)c1cccc(NC(=O)CSc2ccc(-c3ccco3)nn2)c1 | 20µM* | ? | -1.1% | -1.7 | 31.6µM* | ?
COc1ccccc1NC(=O)Cn1cc(S(=O)(=O)Cc2ccccc2)c2ccccc21 | nt | nt | nt | nt | ? | 12.6%
CCCCOc1ccc(C(=O)N(Cc2ccc(N(C)C)cc2)Cc2ccco2)cc1 | nt | nt | nt | nt | 11.2µM* | 3.6%
COc1ccccc1/C=C/C=N/NC(=O)c1cc(-c2ccco2)[nH]n1 | 12.6µM* | ? | -3.6% | -4.5 | nt | 14.1%
Cc1sc2nc[nH]c(=S)c2c1-c1ccccc1 | 6.5% | ? | 0.0% | -5.9 | -32.3% | 89.1µM*
c1cncc(CNc2ncnc3ccc(-c4ccco4)cc23)c1 | nt | nt | -22.2% | nt | ? | nt
CCN1C(=O)NC(c2ccccc2)C1=O (stereo not given) | nt | -6.6% | -3.3% | -0.5 | -46.2%[59 µM] | -4.5%
Cc1cccc(N2C(=O)c3ccc(C(=O)Nc4ccccn4)cc3C2=O)c1 | 13.7% | -3.9% | 1.1% | -0.8 | -1.1% | 1.6%
COc1cc(NC(C)CCCN)c2ncccc2c1 (stereo not given) | 2.1% | -23.0% | -7.9% | -2.2 | 12.6µM* | -9.7%
Cc1ccc(C2C(C=Nc3c(C)n(C)n(-c4ccccc4)c3=O)=C(c3ccccc3)Oc3ccccc32)cc1 (stereo not given) | 12.9% | 21.2µM* | -0.3% | 0.1 | ? | -12.0%
O=Cc1ccc(OC(=O)C2CC(=O)N(c3ccc(F)cc3)C2)cc1 (stereo not given) | 5.6% | ? | -0.3% | 0.6 | 50.1µM* | -25.7%
CC1=NN(c2ccc([N+](=O)[O-])cc2)C(=O)C1[N+](=O)[O-] (stereo not given) | -11.5% | nt | nt | nt | nt | ?
C/C(=N/Nc1ncc(Br)cn1)c1ccc(Br)cc1 | 5.7% | 4.74µM* | 0.5% | -2.3 | nt | ?
Cc1ccc(N2C(S)=C(C#N)C(=O)NC2c2cccs2)cc1 (stereo not given) | 35.5µM* | 26.7µM* | 1.7% | -3.1 | ? | 25.1µM*
CCCC(C)NC(=O)CSc1nc(-c2ccccc2)cn1N (stereo not given) | 11.6% | 26.7µM* | 1.4% | 0.0 | -1.8% | -4.4%
Cc1ccc(-c2nnc(SCC(=O)N3CCCc4ccccc43)o2)cc1 | nt | nt | nt | nt | -4.1%[59 µM] | -2.0%
O=C(NCC1CCCCC1)C1(CC2CC(c3cccc(Br)c3)=NO2)CCNCC1 (stereo not given) | -9.6% | -8.8% | 3.2% | -5.4 | ? | -22.9%
Cc1c(C(=O)N(Cc2ccco2)Cc2ccccc2Cl)oc2ccc(F)cc12 | nt | nt | nt | nt | 34.8%[59 µM] | 0.1%
Cc1cc(O)c(/C=N/c2ccccn2)c(=O)o1 | ? | -1.1% | -5.2% | -1.6 | 14.1µM* | 11.2%
COC(=O)C(C(=O)OC)[C@@H]1O[C@@]23COC=C[C@]2(C)[C@H]3c2ccccc21 | -6.7% | nt | nt | nt | nt | -7.3%
CCC(C)NC(=O)c1ccccc1C(=O)NC(C)CC (stereo not given) | 16.4% | -10.7% | 0.0% | 1.7 | -36.0%[12.7 µM] | -2.7%
Cc1ccc(S(=O)(=O)N2CCOCC2)cc1C(=O)Nc1nc(-c2ccccn2)cs1 | nt | 16.8µM* | 0.8% | 0.2 | nt | ?
